Consider six compounds from PubChem BioAssay (NCATS).

Where “and” joins values, the source holds several entries; their conditions need not be identical. Equal entries are not always repeated. Unmarked numbers belong to inactive results. Records with an inconclusive call do not appear. Calls of active or inactive are those of the source. Unless noted, the call rests on the fitted dose curve; in most records, active means well fitted curve in the direction sought with a large enough effect; inconclusive means small, poorly fitted or top-dose-only effect, or another doubt; inactive means no such curve, though single readings can be large; an effect the other way counts as inactive or inconclusive.

The nature of assay [1]: Cell Viability - BJ (AID 421; calls by dose curve;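 further: potency means the concentration at half of the fitted maximal effect; cells exposed to compound for 40 hours at 37 °C before readout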). The following applies: BJ fibroblast viability, qHTS. In short, it runs like this:
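Cytotoxicity in human BJ foreskin fibroblasts is scored as loss of cellular ATP after a 40-hour exposure, measured by luciferase luminescence. Controls are DMSO and 100 uM tamoxifen.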
On the technique in general: In qHTS, concentration-response curves come from the screen itself.

The nature of assay [2]: Cell Viability - Jurkat (AID 426;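 active means dose-dependent loss of cell ATP signal giving a full or clear fitted curve, ranked by lower potency value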;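 further: potency means the concentration at half of the fitted maximal effect; cells exposed to compound for 40 hours at 37 °C before ATP read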). The following applies: qHTS. In short, it runs like this: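 qHTS, 1536-well; Jurkat E6-1, 5000 cells/well, complete medium; cpd 40 hr, 37 °C; CellTiter-Glo 20 min RT; luminescence. AC50 by Hill fit.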
Assay [3] in a line: Cell Viability - Hek293 (AID 427;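 active means compounds whose dose-response curve shows a full or clear partial loss of cell viability, called from curve shape rather than a numeric limit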;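 further: potency means the concentration at half of the fitted maximal effect; cells exposed to compound for 40 hours at 37 °C before reading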). The following applies: qHTS. The method, boiled down: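 qHTS, human embryonic kidney (adenovirus-transformed) cells; 40 hr cpd, 37 °C; CellTiter-Glo ATP luminescence. Norm: DMSO = 0, 100 uM tamoxifen = 100% inhibition. Hill-fit AC50.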
The nature of assay [4]: Cell Viability - SK-N-SH (AID 435; calls by dose curve;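 further: potency means the concentration at half of the fitted maximal effect; compound exposure lasted 40 h at 37 °C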). The following applies: SK-N-SH neuroblastoma cell viability qHTS. In short, it runs like this:
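Cells seeded at 1500 per well and incubated 5 hr at 37 °C. Compound added, then 40 hr at 37 °C. CellTiter-Glo added, 20 min at room temperature, luminescence read.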

The nature of assay [5]: Cellular Toxicity (caspase-3) Jurkat (AID 655).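 Further: cells exposed to compound for 16 h at 37 °C before reading.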 The following applies: Jurkat caspase-3 activation, luminescence; caspase-3 activation: at 92.2 µM (top of the series), DMSO = 0%, tamoxifen = 100%. In short, it runs like this:
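Caspase 3/7 activation is scored as increased luminescence in Jurkat cells cultured with compound for 16 hours in complete medium. AC50 values come from Hill fits of qHTS concentration-response data normalized to DMSO and 100 uM tamoxifen controls.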

A short description of assay [6]: Cellular Toxicity (caspase-3) SHSY5Y (AID 657). The following applies: SH-SY5Y caspase-3 activation, DMSO zero, 10 µM staurosporine = 100%; series mostly up to 91.7 µM. The method, boiled down: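 Cells plated and incubated 5 h at 37 °C, dosed over a concentration range, incubated 16 h, then given Caspase-Glo 3/7 reagent for 1 h at room temperature before luminescence reading. Staurosporine (10 uM) defined full stimulation.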

Assay [7] can be described thus: Cellular Toxicity (caspase-3) BJ (AID 658). The following applies: BJ fibroblasts, luminescence, normalized: DMSO 0%, staurosporine 100%; series mostly up to 91.7 µM. In short, it runs like this: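 Luminescent aminoluciferin-substrate cleavage reports caspase 3/7 activity in normal human BJ fibroblasts after 16 hr compound exposure at 37 °C. Normalized to DMSO (basal) and 10 uM staurosporine (100%); AC50 from Hill fit of concentration-response.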

A short description of assay [8]: Cellular Toxicity (caspase-3) N2a (AID 665).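 Further: compound exposure lasted 16 h at 37 °C before readout.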 The conditions noted are these: N2a cells, luminescence, normalized: DMSO 0%, 10 µM staurosporine 100%; series mostly up to 92.2 µM. In short, it runs like this: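 N2a cells, 1500/well, 5 h settle at 37 °C; cpd 16 h, 37 °C; Caspase-Glo 3/7, 1 h RT; luminescence. Norm: DMSO = 0, 10 uM staurosporine = 100%. AC50, Hill fit.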

Assay [9] can be described thus: Cellular Toxicity (caspase-3) Renal Proximal Tubule (AID 667).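 Further: cells exposed to compound for 16 hours at 37 °C before detection.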 The conditions noted are these: renal proximal tubule cells; series mostly up to 91.7 µM. The method, boiled down:
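In qHTS format, rat primary proximal tubule cells seeded at 1000 per well are exposed to compounds for 16 hours at 37 °C. An increase in Caspase-Glo 3/7 luminescence indicates caspase activation.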

A short description of assay [10]: MultiTox-Fluor Cytotoxicity Assay - LYMP1-001 - Dead Cells (AID 946). The following applies: LYMP1-001 lymphoblastoid cells, dead-cell protease fluorescence; series mostly up to 92.2 µM. In short, it runs like this:
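Seed 2500 LYMP1-001 cells/well, incubate 5 hr at 37 C; add compound, 16 hr at 37 C; add MultiTox-Fluor reagent, 60 min RT; read dead-cell fluorescence Ex/Em=485/520. Normalize to DMSO and 15 uM tetraoctylammonium bromide.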

Assay [11] in a line: Cell Viability - LYMP1-002 - Assay at 16 hr (AID 948).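 Further: 0% = DMSO alone and full effect = 92 µM tetraoctylammonium bromide.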 The conditions noted are these: LYMP1-002 lymphoblastoid cell viability; series mostly up to 92.2 µM. In short, it runs like this:
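Acute cytotoxicity is scored as a concentration-dependent fall in intracellular ATP in a human lymphoblastoid line (LYMP1-002) after 16 hr compound exposure at 37 C, measured by luciferase luminescence.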

Assay [12] in a line: MultiTox-Fluor Cytotoxicity Assay - LYMP1-003 - Dead Cells (AID 961). Further: nearly all actives have a fitted effect of over 70% in size. The conditions noted are these: LYMP1-003 lymphoblastoid cells, dead-cell protease fluorescence; series mostly up to 92.2 µM. The method, boiled down: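 LYMP1-003 lymphoblastoid, 2500 cells/well, 5 hr settle then 16 hr cpd at 37 C; MultiTox-Fluor reagent 60 min RT; Ex/Em 485/520 dead-cell signal; norm. DMSO = 0%, 15 uM tetraoctylammonium bromide = 100%; Hill AC50.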

Assay [13] in a line: Cell Viability - LYMP1-003 - Assay at 24 hr (AID 963).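 Further: plate controls were DMSO only for no effect and tetraoctylammonium bromide positive control for full effect.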 The conditions noted are these: LYMP1-003 lymphoblastoid cell viability; series mostly up to 92.2 µM. In short, it runs like this:
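Cells seeded at 2500/well, 5 hr at 37 C; compounds added; 24 hr at 37 C; CellTiter-Glo added, 30 min room temperature; luminescence read. Decrease in ATP taken as cytotoxicity, AC50 from Hill modelling.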

Assay [14] in a line: Cell Viability - LYMP2-013 (AID 970).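 Further: cells exposed to compound for 24 h at 37 °C; nearly all actives have a fitted effect of over 55% in size.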 Further: potency means the concentration at half of the fitted maximal effect. The conditions noted are these: LYMP2-013 lymphoblastoid cells viability; series mostly up to 92.2 µM. The method, boiled down:
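qHTS; 2500 lymphoblastoid cells/well; 5 hr 37 C settle; cpd 24 hr 37 C; CellTiter-Glo, 30 min RT; luminescence. AC50 = Hill fit.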

Assay [15] in a line: Cell Viability - LYMP2-016 (AID 984).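 Further: cells exposed to compound for 24 hours at 37 °C; nearly all actives have a fitted effect of over 55% in size.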 Further: potency means the concentration at half of the fitted maximal effect. The conditions noted are these: LYMP2-016 lymphoblastoid cell viability, qHTS; series mostly up to 92.2 µM. The method, boiled down:
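Acute toxicity in a Coriell human lymphoblastoid line is scored as loss of intracellular ATP over 24 h of treatment in complete medium. CellTiter-Glo signal is fitted across concentrations with the Hill equation to give AC50.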

Assay [16] can be described thus: Cell Viability - LYMP1-002 - Assay at 24 hr (AID 993). Further: on the % scale 0 is the no-effect control and ±100 the full control effect. The conditions noted are these: LYMP1-002 lymphoblastoid cells viability; series mostly up to 92.2 µM. In short, it runs like this: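 Cells plated 2500/well, 5 hr 37 C; compounds added, 24 hr 37 C; CellTiter-Glo added, 30 min RT; luminescence read. Tetraoctylammonium bromide positive control. Hill-equation AC50.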

Assay [17] in a line: qHTS Assay for Identification of Small Molecule Inducers of Hypoxia Response (AID 2120; active means well fitted curve in the direction sought with a large enough effect in the signal ratio, with a control signal flat, not every such curve was filed as active; the % refers to the signal ratio; further: 0% is about no effect). The following applies: hypoxia response reporter cells, beta-lactamase ratio readout; series mostly up to 104 µM. In short, it runs like this:
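ME-180 HRE-bla cells plated in Opti-MEM/0.5% dialyzed FBS, rested 4-5 h, then dosed with compound titrations by pin tool. After 17 h at 37 degrees C, CCF4 dye loaded 2.5 h at RT; 460/530 nm ratio gave %Activity and AC50.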

Assay [18] deals with Peroxisome proliferator-activated receptor alpha (Homo sapiens) (UniProt Q07869). In words: qHTS assay for small molecule agonists of the peroxisome proliferator-activated receptor alpha (PPARalpha) signaling pathway (AID 651778). Further: % of control where 0% means no effect. The following applies: PathHunter PPARalpha complementation, chemiluminescence, 6 h; stronger effect = higher value. In short, it runs like this:
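Cells plated at 2,000/well and held overnight at 37 C, 5% CO2, then compound added by pin tool for 6 hr; after PathHunter detection reagent and 60 min at room temperature, chemiluminescence from enzyme complementation was read.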

The nature of assay [19]: qHTS assay for cell viability of HEK293 cells (AID 743288). Further: on the % scale 0 is the no-effect control and ±100 the full control effect; nearly all actives have a fitted effect of over 50% in size. The following applies: ATP luminescence (CellTiter-Glo), 18 h, stronger effect = lower value. In short, it runs like this: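 The Tox21 protocol used parental HEK293 cells treated for 18 h at 37 C with compounds delivered by pintool; ATP-coupled luminescence after 30 min at room temperature gave viability.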
Assay [20] in a line: qHTS assay for cell viability of the p53RE-bla HCT-116 cell line (AID 743292). Further: on the % scale 0 is the no-effect control and ±100 the full control effect; nearly all actives have a fitted effect of over 55% in size. The conditions noted are these: p53RE-bla HCT-116 viability, ATP luminescence, 16 h; series mostly up to 95 µM. In short, it runs like this: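 Luminescent ATP quantitation (CellTiter-Glo) served as the viability read-out; reagent was added after 16 h compound exposure at 37 C and read after 30 min at room temperature. Cells: p53RE-bla HCT-116, 4,000 per well.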

Chain of Peroxisome proliferator-activated receptor alpha (Homo sapiens) (Q07869 whole entry, looked up): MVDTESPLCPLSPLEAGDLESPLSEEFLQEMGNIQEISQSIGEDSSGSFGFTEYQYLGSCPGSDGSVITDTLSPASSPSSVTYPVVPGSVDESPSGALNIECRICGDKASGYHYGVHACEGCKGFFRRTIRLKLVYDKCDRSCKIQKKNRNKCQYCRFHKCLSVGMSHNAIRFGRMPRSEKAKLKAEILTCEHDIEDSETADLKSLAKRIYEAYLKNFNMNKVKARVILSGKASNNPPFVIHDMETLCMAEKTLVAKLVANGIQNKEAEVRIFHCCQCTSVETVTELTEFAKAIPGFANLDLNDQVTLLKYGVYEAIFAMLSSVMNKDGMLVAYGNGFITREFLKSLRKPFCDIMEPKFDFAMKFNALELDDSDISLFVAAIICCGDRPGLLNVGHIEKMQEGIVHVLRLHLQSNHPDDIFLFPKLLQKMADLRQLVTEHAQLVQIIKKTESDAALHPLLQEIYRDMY

For the compound `Nc1ccc(-c2ccc(N)cc2)cc1`, the Potency in assay [1], in [2], in assay [3] and in assay [4] was more than 92 µM each time. In addition, in assay [5], the caspase-3 activation is 0.684%. Moreover, the compound was called inactive in [6], in [7], in [8], in [9], in assay [10] and in [11]. In assay [13], the call was inactive. In addition, the Potency entry in assay [12], in assay [14], in assay [15], in assay [16], in assay [17] and in assay [20] was “inactive” each time. Moreover, the max response in assay [18] is -0.279%; in [19], 2.98%.

For the compound `OCCBr`, the Potency in assay [1], in [2], in assay [3] and in [4] was more than 92 µM in each case. The caspase-3 activation in [5] was -0.73%. The outcome in [6], in assay [7], in assay [8], in assay [9], in [10] and in assay [11] was inactive. Also, the compound was classed as inactive in assay [13]. Further, the Potency entry in assay [12], in assay [14], in assay [15], in assay [16], in [17] and in [20] was “inactive” throughout. For the same compound, the max response in assay [18] is 2.96%; in assay [19], 5.14%.

`O=[N+]([O-])c1ccc(Cl)cc1`: the Potency in [1], in [2], in assay [3] and in assay [4] was more than 92 µM each time. Besides, in assay [5], the caspase-3 activation was 1.25%. In addition, the compound was classed as inactive in [6], in assay [7], in assay [8], in [9], in assay [10] and in assay [11]. Besides, in assay [13], the compound was classed as inactive. In addition, the Potency result in assay [12], in [14], in [15], in assay [16], in [17] and in [20] was “inactive” each time. Also, the max response in assay [18] was -4.31% and 0.471%; in assay [19], 7.34% and -5.17%.

For `O=[N+]([O-])c1cccc(O)c1`, the Potency in assay [1], in assay [2], in assay [3] and in assay [4] was more than 92 µM each time. Also, the caspase-3 activation in [5] was 1.08%. In addition, the outcome in assay [6], in assay [7], in assay [8], in assay [9], in assay [10] and in assay [11] was inactive. Besides, the outcome in [13] was inactive. For the same compound, the Potency entry in assay [12], in assay [14], in [15], in assay [16], in [17] and in [20] was “inactive” each time. The max response in assay [18] was -4.41%; in assay [19] it was -8.12%.

As for `OC[P+](CO)(CO)CO`, the Potency is more than 92 µM in assay [1]; 31.3 µM in assay [2]; more than 92 µM in [3]; more than 92 µM in [4]; 31.6 µM (active) in assay [14]; 20 µM (active) in [15]. Moreover, in assay [5], the caspase-3 activation was 16.2%. Further, the call in assay [6], in [7], in assay [8], in [9], in assay [10] and in assay [11] was inactive. Further, the result in assay [13] was inactive. Also, the Potency result in assay [12], in assay [16], in assay [17] and in assay [20] was “inactive” in each case. The max response is -6.87% and -1.39% in assay [18]; -13.3% in assay [19].

Take `CCCCCc1cc(O)cc(O)c1`: the Potency in [1], in assay [2], in assay [3] and in assay [4] was more than 92 µM each time. In assay [5], the caspase-3 activation was 1.33%. Moreover, the result in [6], in assay [7], in assay [8], in [9], in assay [10] and in assay [11] was inactive. In addition, the outcome in [13] was inactive. In addition, the Potency entry in [12], in assay [14], in assay [15], in assay [16], in assay [17] and in [20] was “inactive” throughout. Besides, the max response is -5.69% in [18] and -5.2% in assay [19].
